Sampled rows, rich in hits. Any-hit rate of the full collection: about 2.4%.
SmPrx2 inh – Schistosoma Mansoni Peroxiredoxins (Prx2); Schistosoma mansoni peroxiredoxin 2 (Prx2); S. mansoni Prx2 activity coupled to TGR/GSH (TGR is thioredoxin glutathione reductase), NADPH fluorescence loss, qHTS; Potency, µM; 0.07% of 65,000 active; AID 448, 2006
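qHTS, coupled TGR/Prx2 format; 15 min compound preincubation at RT; reaction started with H2O2 (2.5 mM aliquot); kinetic NADPH fluorescence decrease, ex 365/em 450 nm.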
Anthrax LT inh – qHTS Assay for Anthrax Lethal Toxin Internalization; Cells, anthrax lethal toxin internalization, FRET ratio (460/530); Potency, µM (titrated, usually from 40 µM), for the others: at the top dose activity change, negative = inhibition, most hits filed as inhibitors; 0.67% of 70,000 active; further: on the % scale 0 is the no-effect control and ±100 the full control effect; nearly all actives have a fitted effect of over 50% in size
AmpC inh det – Promiscuous and Specific Inhibitors of AmpC Beta-Lactamase (assay with detergent); P00811; purified AmpC, nitrocefin hydrolysis with detergent; Potency, µM (top dose mostly 28.7 µM), for inactives: top-dose activity change, negative = inhibition; 0.09% of 71,000 active; AID 584, 2007; active means well fitted curve in the direction sought with a large enough effect; inconclusive means small, poorly fitted or top-dose-only effect; further: on the % scale 0 is the no-effect control and ±100 the full control effect
Target sequence (P00811 whole entry, looked up): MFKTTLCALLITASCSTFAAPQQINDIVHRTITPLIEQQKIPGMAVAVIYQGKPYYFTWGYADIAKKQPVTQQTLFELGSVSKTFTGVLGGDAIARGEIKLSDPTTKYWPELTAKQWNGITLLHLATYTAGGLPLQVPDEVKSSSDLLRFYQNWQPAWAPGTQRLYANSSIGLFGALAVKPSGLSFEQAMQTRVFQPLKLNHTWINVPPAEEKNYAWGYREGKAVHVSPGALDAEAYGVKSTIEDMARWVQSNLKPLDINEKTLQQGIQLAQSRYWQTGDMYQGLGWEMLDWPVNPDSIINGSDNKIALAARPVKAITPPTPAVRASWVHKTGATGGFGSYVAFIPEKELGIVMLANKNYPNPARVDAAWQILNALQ
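E. coli AmpC (5.3 nM) in 20 mM phosphate pH 7.0 with 0.01% Triton X-100, preincubated 15 min RT with compound; nitrocefin (2 uL of 800 uM stock) hydrolysis followed by 480 nm absorbance every 20 s over 4 min.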
AmpC nodet inh – Promiscuous and Specific Inhibitors of AmpC Beta-Lactamase (assay without detergent). AmpC nitrocefin hydrolysis, absorbance 480 nm, no detergent. Potency, µM (titrated, usually from 28.7 µM), for inactives: at the top dose activity change, negative = inhibition. 1.8% of 71,000 active; further: % of control where 0% means no effect
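Enzyme, pH 7.0 phosphate. Compound titrations were pre-incubated with AmpC for 15 min at room temperature before nitrocefin (stock 800 uM) addition; product formation was recorded at 480 nm every 20 s for 4 min.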
* hit, by the source's call; ? = inconclusive; nt = no result given; ! = not active in a repeat; [ ] = another dose, or the depositor's remark. Unless noted, the call rests on the fitted dose curve. Potency means the concentration at half of the fitted maximal effect.

SMILES	SmPrx2 inh	Anthrax LT inh	AmpC inh det	AmpC nodet inh
CCCN1CC[C@@H]2c3cc(O)ccc3CC[C@H]21	>57	6%	-2%	5%
Cn1c(C(=O)NCC2CCCO2)cc2c(=O)n(C)c3ccccc3c21 (configuration not stated)	>57	5%	12%	4µM*[single pt active]
O=C(Cc1ccc2c(c1)OCCO2)c1c(O)cc(O)cc1O	>57	-1%	-4%	10µM*
COc1cc(NC(=O)C2CCC(CNc3c(N4CCCCC4)c(=O)c3=O)CC2)cc(OC)c1 (configuration not stated)	>57	?	13%	4µM*[single pt active]
N[C@@H](C(=O)O)[C@@H]1C[C@H]1C(=O)O	>57	3%	-2%	-10%
CN1CCN(CCCNC(=O)c2cc3c(=O)n(C)c4ccccc4c3s2)CC1	>57	10µM*	5%	33%
CCCCn1c(NCCO)nc2ccccc21	>57	1%	7%	3.2µM*[single pt active]
CCCCCCCC/C=C\CCCCCCCC(=O)NCCc1ccc(O)c(O)c1	>57	?	-8%	10µM*
Cc1cc(NC(=O)C2CCCN(S(=O)(=O)c3c(C)noc3C)C2)no1 (configuration not stated)	>57	-5%	13%	4µM*[single pt active]
CCOc1ccc2nc(NC(=O)C3CCCN(S(=O)(=O)c4c(C)noc4C)C3)sc2c1 (configuration not stated)	>57	?	10%	4µM*[single pt active]
Oc1cc(Cl)cc(Cl)c1	nt	-4%	5%	0%
COc1ccc(C(=O)CSc2nnc(-c3cc4ccccc4cc3O)n2Cc2ccco2)cc1	>57	?	15%	10µM*
N#Cc1ccc(NC(=O)Nc2ccc(Cl)cc2)cc1	>57	4µM*	13%	?
Nc1c2c(nc3ccccc13)CCCC2	>57	32µM*!	9%	-13%
N#Cc1nc(-c2ccccc2F)oc1NCCN1CCOCC1	>57	9%	13%	4µM*[single pt active]
Oc1ccc(Nc2nc(N3CCCC3)c3ccccc3n2)cc1	>57	13µM*	30%	?
COc1ccc(C)cc1NC(=O)c1ccoc1C	nt	7%	2%	2%
CCN1CCN(C(=O)c2cc3c(-c4ccc(Cl)cc4)nn(C)c3s2)CC1	>57	5%	9%	155%
CCN1CCN(C(=O)N[C@H](C(=O)N[C@@H]2C(=O)N3[C@@H]2SC(C)(C)[C@@H]3C(=O)O)c2ccccc2)C(=O)C1=O	>57	-1%[3.58 µM]	?	?
CS(=O)(=O)N1CCC[C@@]2(CCN(C(c3ccccc3)c3ccccc3)C2)C1	>57	3%	-3%	122%
COc1ccccc1S(=O)(=O)Cc1ccc(C(=O)N2CCCC2)o1	>57	6%	11%	22%
Cc1oc(-c2ccccc2F)nc1CS(=O)CC(=O)NCc1ccc2c(c1)OCO2 (configuration not stated)	>57	-11%	12%	4µM*[single pt active]
CC1(O)C(=O)C=C2C=C3CCCN3C=C2C1=O (configuration not stated)	nt	-12%[8 µM]	nt	nt
COc1ccc(C2CC(c3ccc(Cl)cc3Cl)n3nc(N)nc3N2)cc1 (configuration not stated)	>57	14%	14%	108%
COc1ccc(-c2cc([C@H](O)[C@@H]3CCCCN3)c3ccccc3n2)cc1	>57	4%[8 µM]	-7%[5.75 µM]	-8%[5.75 µM]
SMILES	SmPrx2 inh	Anthrax LT inh	AmpC inh det	AmpC nodet inh
CCCS(=O)(=O)N1CCCC(C(=O)NCCCN2CCN(c3ccccc3F)CC2)C1 (configuration not stated)	>57	-1%	-4%	45%
COc1ccc(-c2cc(-c3ccccc3O)[nH]n2)cc1OC	nt	13µM*	8%	46%
N#Cc1cccc(-c2nc(NCc3cccnc3)c3ccccc3n2)c1	>57	?	10µM*	0.63µM*
CCOc1ccc(S(=O)(=O)n2c(C)nc3ccccc32)cc1	>57	-20%	14%	4µM*[single pt active]
COc1ccccc1C(c1nnnn1CCc1ccccc1)N1CCN(c2ccccc2)CC1 (configuration not stated)	>57	7.9µM*	-1%	27%
CN1CCc2cc3c(cc2[C@@H]1[C@H]1OC(=O)c2c1ccc1c2OCO1)OCO3	>57	?	-3%	40%
CCOc1ccccc1-n1nnnc1SCC(=O)Nc1cc(C)on1	>57	-2%	-8%	-13%
COc1ccc(-c2nc3cnc(N4CCOCC4)nc3n(-c3ccc(OC)cc3)c2=O)cc1	>57	?	16%	62%
NCCC[C@@H](CC(=O)N[C@@H]1CCCC[C@H]1C(=O)N[C@H](CC(=O)N[C@@H](CCC(=O)O)CC(=O)O)Cc1c[nH]c2ccccc12)NC(=O)C[C@H](Cc1ccccc1)NC(=O)[C@@H]1CNCC[C@H]1N	>57	-1%	-4%	129%
O=C(Nc1ccc2snnc2c1)N1CCSCC1	nt	-4%	6%	-13%
C[C@@]12CCC(=O)C=C1CC[C@H]1[C@@H]2[C@@H](O)C[C@]2(C)[C@@H]1CC[C@@]2(O)C(=O)COC(=O)C1CCCC1	>57	-5%[8 µM]	-2%[5.75 µM]	26%[5.75 µM]
CC(C)(C)NC(=O)C(Cc1ccccc1)NS(=O)(=O)c1ccc2c(c1)CCC(=O)N2 (configuration not stated)	>57	6%	14%	-6%
C[C@H](N)c1cccc(Cl)c1Cl	>57	-4%	-4%	3%
N#Cc1c(-c2ccccc2)cc(-c2ccco2)c(C#N)c1N	nt	?	12%	6.3µM*
CCN(CC)CCNC(=O)c1cn(CC)c2ccc(S(=O)(=O)N(C)C)cc2c1=O	>57	-5%	13%	3.2µM*[single pt active]
CCOc1cccc(-c2nnc3sc(COc4ccc(Cl)cc4)nn23)c1	>57	-3%	-1%	7.9µM*
Cc1ccc(-c2nc(CSCC(=O)N3CCCC3)c(C)o2)cc1	>57	7%	-1%	67%
CC(=O)[O-].CC(=O)[O-].O.O.O.[Pb+2]	nt	-6%	12%	5%
O=C(CSc1nnc(-c2cccnc2)n1Cc1ccco1)N1c2ccccc2Sc2ccccc21	>57	16µM*	1%	141%
CCOC(=O)c1c(N)nn(C(C)=O)c1-c1ccccc1	>57	-1%	-7%	2%
CC(=O)c1cccc(NC2c3ccccc3C(=O)N2Cc2ccc3c(c2)OCO3)c1 (configuration not stated)	>57	-18%	13%	4µM*[single pt active]

From PubChem
